Measurements from ChEMBL document CHEMBL1961873, “Compounds: GSK PKIS; Assays: Nanosyn kinase panel” (2012).

Key:
[1] = target: High affinity nerve growth factor receptor (Homo sapiens) (UniProt P04629); conditions: at 1 µM;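 also: each value is the mean percent inhibition of TRKA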
[2] = target: BDNF/NT-3 growth factors receptor (Homo sapiens) (UniProt Q16620); conditions: at 0.1 µM
[3] = target: BDNF/NT-3 growth factors receptor (Homo sapiens) (UniProt Q16620); conditions: at 1 µM
[4] = target: NT-3 growth factor receptor (Homo sapiens) (UniProt Q16288); conditions: at 0.1 µM
[5] = target: NT-3 growth factor receptor (Homo sapiens) (UniProt Q16288); conditions: at 1 µM
[6] = target: T1, Tyrosine-protein kinase TXK (Homo sapiens) (UniProt P42681); conditions: at 0.1 µM
T1 sequence (whole entry): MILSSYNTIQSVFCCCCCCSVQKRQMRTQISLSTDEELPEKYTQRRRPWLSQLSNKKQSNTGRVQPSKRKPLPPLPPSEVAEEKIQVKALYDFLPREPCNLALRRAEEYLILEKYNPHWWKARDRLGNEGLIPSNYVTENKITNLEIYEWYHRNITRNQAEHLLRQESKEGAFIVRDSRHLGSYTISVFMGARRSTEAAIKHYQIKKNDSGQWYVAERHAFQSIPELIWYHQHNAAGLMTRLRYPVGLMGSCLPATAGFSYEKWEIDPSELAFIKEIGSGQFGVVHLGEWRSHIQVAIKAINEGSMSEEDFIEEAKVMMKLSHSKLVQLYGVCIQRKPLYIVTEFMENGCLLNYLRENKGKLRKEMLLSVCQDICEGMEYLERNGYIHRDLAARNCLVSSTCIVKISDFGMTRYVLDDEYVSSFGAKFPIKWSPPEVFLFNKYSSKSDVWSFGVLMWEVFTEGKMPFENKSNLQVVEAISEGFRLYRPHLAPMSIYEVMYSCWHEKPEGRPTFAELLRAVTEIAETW

[7] = target: T1, Tyrosine-protein kinase TXK (Homo sapiens); conditions: at 1 µM
[8] = target: Non-receptor tyrosine-protein kinase TYK2 (Homo sapiens) (UniProt P29597); conditions: at 0.1 µM;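 also: each value is a mean of the inhibition readings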
[9] = target: T2, Dual specificity protein kinase TTK (Homo sapiens) (UniProt P33981); conditions: at 1 µM;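 also: reported figures are mean TTK inhibition at 1 µM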
T2 sequence (whole entry): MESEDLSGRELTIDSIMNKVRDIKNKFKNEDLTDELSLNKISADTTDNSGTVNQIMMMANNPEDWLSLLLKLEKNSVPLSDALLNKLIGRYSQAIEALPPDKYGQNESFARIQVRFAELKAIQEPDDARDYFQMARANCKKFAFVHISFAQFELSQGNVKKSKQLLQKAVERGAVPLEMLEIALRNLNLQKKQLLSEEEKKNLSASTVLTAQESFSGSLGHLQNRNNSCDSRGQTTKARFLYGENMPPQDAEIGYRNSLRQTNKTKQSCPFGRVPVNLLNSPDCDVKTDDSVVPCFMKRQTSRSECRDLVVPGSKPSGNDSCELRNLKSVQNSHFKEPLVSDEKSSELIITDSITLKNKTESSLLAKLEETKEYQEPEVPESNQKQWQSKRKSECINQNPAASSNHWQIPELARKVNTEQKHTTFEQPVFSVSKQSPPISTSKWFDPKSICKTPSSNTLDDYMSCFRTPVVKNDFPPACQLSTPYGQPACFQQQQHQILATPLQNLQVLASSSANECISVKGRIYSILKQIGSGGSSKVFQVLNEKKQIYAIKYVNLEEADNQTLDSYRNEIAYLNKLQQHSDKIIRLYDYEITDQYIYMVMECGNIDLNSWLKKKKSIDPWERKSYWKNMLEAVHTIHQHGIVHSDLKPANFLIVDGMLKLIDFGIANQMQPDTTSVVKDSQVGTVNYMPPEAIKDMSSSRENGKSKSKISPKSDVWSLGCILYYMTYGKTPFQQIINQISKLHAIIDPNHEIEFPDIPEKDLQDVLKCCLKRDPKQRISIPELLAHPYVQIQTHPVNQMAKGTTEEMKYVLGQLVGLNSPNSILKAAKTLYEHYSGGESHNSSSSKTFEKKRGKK

[10] = target: T3, Aurora kinase A (Homo sapiens) (UniProt O14965); conditions: at 0.1 µM
T3 sequence (whole entry): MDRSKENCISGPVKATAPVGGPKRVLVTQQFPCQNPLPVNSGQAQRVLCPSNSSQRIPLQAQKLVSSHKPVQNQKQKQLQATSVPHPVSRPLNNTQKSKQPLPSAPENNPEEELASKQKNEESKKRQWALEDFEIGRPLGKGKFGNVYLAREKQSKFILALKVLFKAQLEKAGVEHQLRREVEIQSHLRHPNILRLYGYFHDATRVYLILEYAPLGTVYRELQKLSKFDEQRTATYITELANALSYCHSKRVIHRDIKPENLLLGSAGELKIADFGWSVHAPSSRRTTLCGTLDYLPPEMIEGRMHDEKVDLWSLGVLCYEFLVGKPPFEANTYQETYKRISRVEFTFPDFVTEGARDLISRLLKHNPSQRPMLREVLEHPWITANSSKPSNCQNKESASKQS

[11] = target: T3, Aurora kinase A (Homo sapiens); conditions: at 1 µM
[12] = target: Aurora kinase B (Homo sapiens) (UniProt Q96GD4); conditions: at 0.1 µM
[13] = target: Aurora kinase B (Homo sapiens) (UniProt Q96GD4); conditions: at 1 µM
[14] = target: T4, Aurora kinase C (Homo sapiens) (UniProt Q9UQB9); conditions: at 0.1 µM
T4 sequence (whole entry): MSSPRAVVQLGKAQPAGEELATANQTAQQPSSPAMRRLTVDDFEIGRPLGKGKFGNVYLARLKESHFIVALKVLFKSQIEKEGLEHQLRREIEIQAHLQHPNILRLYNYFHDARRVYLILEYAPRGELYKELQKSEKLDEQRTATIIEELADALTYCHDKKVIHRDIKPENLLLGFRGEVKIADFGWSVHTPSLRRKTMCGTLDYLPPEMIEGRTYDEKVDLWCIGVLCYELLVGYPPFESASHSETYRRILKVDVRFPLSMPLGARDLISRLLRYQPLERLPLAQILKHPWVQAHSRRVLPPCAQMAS

[15] = target: T4, Aurora kinase C (Homo sapiens); conditions: at 1 µM
[16] = target: Serine/threonine-protein kinase 10 (Homo sapiens) (UniProt O94804); conditions: at 0.1 µM
[17] = target: Serine/threonine-protein kinase 10 (Homo sapiens) (UniProt O94804); conditions: at 1 µM
[18] = target: T5, Mitogen-activated protein kinase kinase kinase kinase 2 (Homo sapiens) (UniProt Q12851); conditions: at 0.1 µM
T5 sequence (whole entry): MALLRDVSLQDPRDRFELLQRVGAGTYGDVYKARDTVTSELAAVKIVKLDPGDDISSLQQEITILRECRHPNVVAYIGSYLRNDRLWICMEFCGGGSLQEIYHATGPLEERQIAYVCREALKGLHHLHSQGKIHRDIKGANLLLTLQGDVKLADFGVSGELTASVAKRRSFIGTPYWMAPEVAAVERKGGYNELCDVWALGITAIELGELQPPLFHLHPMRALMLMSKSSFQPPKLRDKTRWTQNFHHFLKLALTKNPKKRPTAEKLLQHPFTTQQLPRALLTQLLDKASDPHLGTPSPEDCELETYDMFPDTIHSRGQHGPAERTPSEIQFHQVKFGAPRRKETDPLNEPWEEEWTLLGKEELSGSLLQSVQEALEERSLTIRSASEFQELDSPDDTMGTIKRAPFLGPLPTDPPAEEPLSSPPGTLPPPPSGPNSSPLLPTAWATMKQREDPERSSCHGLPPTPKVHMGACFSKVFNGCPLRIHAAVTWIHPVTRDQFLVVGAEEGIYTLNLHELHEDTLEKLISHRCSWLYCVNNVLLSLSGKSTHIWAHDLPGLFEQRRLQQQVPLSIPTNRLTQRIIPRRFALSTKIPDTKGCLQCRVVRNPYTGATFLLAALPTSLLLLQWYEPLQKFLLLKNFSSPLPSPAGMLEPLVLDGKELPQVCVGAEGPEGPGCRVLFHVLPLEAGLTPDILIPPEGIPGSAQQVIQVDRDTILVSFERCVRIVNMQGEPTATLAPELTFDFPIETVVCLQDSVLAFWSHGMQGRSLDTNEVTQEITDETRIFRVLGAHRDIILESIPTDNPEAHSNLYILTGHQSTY

[19] = target: T5, Mitogen-activated protein kinase kinase kinase kinase 2 (Homo sapiens); conditions: at 1 µM
[20] = target: Mitogen-activated protein kinase kinase kinase kinase 4 (Homo sapiens) (UniProt O95819); conditions: at 0.1 µM
Sequence of Mitogen-activated protein kinase kinase kinase kinase 4 (Homo sapiens) (O95819 2-1239 limits assumed): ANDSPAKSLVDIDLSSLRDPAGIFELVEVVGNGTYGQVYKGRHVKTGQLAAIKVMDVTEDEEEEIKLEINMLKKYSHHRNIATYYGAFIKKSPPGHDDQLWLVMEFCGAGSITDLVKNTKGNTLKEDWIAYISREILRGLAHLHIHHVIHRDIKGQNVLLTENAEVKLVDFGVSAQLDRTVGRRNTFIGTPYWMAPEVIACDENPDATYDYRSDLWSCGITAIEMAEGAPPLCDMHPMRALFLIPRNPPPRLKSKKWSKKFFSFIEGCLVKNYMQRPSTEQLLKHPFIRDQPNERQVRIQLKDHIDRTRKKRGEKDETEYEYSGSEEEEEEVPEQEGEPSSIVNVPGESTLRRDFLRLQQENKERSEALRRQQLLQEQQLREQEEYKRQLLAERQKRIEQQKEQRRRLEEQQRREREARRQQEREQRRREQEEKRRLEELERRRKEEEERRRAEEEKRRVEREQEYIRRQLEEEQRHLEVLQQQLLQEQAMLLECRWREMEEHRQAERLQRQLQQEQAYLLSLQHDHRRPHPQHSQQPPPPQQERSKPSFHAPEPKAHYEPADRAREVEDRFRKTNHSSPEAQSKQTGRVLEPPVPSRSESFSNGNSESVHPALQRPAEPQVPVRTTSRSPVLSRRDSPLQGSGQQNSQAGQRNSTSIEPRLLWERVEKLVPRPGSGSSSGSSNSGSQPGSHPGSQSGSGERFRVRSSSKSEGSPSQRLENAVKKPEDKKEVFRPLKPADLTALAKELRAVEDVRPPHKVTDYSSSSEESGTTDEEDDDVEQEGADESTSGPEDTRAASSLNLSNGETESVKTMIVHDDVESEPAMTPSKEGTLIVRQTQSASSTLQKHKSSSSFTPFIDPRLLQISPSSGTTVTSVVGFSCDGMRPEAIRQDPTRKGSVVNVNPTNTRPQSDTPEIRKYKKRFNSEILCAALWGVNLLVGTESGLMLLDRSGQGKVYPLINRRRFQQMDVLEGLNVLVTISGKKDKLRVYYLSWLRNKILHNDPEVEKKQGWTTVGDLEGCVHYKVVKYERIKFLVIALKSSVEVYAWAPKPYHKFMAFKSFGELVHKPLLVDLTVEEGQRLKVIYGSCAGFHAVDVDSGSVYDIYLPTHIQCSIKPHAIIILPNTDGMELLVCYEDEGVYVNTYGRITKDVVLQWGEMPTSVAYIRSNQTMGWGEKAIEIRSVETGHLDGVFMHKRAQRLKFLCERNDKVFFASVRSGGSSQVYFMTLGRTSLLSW

Sequence of BDNF/NT-3 growth factors receptor (Homo sapiens) (Q16620 32-822 limits assumed): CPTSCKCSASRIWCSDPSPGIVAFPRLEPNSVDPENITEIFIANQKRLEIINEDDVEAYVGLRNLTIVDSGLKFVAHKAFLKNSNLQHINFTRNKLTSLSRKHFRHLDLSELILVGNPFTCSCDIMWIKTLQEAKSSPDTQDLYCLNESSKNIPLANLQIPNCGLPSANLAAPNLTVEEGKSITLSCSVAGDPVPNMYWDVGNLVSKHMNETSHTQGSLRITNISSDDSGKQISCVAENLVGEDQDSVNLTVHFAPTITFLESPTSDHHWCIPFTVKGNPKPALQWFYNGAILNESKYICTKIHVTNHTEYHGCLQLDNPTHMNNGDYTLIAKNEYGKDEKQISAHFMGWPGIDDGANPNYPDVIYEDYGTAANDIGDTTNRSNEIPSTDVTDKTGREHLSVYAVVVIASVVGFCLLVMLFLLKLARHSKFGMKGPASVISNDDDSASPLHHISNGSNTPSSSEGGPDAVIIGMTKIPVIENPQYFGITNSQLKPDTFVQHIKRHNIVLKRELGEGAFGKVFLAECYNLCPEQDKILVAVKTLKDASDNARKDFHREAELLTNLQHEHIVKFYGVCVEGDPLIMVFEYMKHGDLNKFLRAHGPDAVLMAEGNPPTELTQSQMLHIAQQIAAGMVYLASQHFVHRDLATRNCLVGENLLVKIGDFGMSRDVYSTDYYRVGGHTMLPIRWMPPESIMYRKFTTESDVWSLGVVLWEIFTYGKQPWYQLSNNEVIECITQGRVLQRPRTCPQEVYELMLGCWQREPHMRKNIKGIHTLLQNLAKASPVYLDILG
Sequence of Non-receptor tyrosine-protein kinase TYK2 (Homo sapiens) (P29597 whole entry): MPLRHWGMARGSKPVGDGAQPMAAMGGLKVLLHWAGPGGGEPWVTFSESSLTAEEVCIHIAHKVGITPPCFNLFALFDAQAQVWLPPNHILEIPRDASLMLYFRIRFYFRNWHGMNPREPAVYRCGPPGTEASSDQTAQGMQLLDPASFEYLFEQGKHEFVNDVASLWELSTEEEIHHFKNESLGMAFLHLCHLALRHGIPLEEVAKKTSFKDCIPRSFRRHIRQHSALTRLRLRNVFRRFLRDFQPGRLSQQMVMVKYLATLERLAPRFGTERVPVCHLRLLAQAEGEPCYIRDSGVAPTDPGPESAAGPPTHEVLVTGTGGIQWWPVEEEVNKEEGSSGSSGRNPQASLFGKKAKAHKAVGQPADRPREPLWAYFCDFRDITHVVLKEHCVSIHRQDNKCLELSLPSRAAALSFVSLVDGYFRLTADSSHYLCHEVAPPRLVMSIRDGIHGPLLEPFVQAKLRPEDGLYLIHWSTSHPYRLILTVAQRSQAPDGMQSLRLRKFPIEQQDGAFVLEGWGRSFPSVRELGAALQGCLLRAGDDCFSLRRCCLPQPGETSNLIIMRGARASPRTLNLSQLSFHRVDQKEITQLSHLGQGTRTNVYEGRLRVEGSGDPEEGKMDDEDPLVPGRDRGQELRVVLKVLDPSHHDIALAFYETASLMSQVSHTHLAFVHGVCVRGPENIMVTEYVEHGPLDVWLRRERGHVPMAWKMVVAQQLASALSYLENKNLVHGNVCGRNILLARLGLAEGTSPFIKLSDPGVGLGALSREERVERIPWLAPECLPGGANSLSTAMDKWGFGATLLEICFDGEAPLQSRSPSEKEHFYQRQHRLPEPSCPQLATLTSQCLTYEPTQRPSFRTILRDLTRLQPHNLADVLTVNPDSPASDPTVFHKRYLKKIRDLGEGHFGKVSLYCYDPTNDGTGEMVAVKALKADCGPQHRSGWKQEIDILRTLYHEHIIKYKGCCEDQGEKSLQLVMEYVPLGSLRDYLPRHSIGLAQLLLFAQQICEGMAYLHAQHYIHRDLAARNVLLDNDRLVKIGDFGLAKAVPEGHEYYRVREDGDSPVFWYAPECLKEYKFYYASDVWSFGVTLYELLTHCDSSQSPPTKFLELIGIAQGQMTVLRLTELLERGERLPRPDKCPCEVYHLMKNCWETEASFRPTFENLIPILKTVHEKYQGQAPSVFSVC
Sequence of High affinity nerve growth factor receptor (Homo sapiens) (P04629 33-796 limits assumed): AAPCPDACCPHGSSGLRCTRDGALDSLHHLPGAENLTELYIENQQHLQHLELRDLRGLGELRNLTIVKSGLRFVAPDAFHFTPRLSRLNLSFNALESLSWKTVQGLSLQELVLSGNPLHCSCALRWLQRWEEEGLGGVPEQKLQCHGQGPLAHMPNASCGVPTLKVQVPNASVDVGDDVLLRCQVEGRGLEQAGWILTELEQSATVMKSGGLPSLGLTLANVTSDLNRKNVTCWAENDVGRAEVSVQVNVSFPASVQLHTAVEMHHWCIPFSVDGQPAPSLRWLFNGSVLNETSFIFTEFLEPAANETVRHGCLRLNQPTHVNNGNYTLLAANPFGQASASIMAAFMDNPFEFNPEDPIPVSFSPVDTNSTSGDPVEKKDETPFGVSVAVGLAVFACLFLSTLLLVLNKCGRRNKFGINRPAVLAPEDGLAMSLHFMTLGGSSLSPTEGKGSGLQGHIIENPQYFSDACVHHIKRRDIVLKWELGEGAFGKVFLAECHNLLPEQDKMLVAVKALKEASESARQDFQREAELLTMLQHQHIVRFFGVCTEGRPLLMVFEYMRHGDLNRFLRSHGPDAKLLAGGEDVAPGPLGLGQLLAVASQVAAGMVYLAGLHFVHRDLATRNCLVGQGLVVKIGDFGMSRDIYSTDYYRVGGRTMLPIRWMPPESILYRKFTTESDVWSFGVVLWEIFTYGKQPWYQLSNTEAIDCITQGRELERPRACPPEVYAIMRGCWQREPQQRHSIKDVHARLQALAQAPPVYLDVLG
Sequence of Serine/threonine-protein kinase 10 (Homo sapiens) (O94804 whole entry, looked up): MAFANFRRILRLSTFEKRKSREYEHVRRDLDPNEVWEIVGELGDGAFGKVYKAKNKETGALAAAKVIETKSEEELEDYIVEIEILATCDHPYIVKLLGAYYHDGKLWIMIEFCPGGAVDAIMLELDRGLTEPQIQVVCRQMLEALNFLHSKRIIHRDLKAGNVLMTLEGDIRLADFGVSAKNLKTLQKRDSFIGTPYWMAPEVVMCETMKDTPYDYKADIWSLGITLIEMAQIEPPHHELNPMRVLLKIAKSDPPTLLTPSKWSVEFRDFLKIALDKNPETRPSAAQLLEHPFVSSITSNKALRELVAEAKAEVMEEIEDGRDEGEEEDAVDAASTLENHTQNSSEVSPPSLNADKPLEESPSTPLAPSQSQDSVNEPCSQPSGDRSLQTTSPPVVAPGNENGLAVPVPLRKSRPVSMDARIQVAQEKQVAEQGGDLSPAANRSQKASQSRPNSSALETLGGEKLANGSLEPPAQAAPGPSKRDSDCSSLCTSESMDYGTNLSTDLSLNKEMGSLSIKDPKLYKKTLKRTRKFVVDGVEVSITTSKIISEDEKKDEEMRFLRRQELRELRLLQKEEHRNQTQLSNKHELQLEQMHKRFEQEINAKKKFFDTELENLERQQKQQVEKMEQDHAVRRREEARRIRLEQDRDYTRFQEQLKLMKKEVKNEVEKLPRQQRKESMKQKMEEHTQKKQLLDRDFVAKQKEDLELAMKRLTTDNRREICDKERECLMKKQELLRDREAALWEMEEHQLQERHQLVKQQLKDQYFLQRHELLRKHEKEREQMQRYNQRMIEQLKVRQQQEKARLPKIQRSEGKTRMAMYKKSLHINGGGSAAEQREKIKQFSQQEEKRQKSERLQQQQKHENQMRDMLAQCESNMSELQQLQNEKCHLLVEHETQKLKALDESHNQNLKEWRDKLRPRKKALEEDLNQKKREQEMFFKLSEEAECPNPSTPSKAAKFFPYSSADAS

Compound | inhibition [1] [%] | inhibition [2] [%] | inhibition [3] [%] | inhibition [4] [%] | inhibition [5] [%] | inhibition [6] [%] | inhibition [7] [%] | inhibition [8] [%] | inhibition [9] [%] | inhibition [10] [%] | inhibition [11] [%] | inhibition [12] [%] | inhibition [13] [%] | inhibition [14] [%] | inhibition [15] [%] | inhibition [16] [%] | inhibition [17] [%] | inhibition [18] [%] | inhibition [19] [%] | inhibition [20] [%]
NS(=O)(=O)c1ccc(N/N=C2\C(=O)Nc3ccc4ncccc4c32)cc1 | 50.4 | 21.5 | 72 | 26.7 | 78.5 | 5.15 | 26.9 | 7.29 | 67.6 | 27.3 | 91.8 | 20 | 67.9 | 15.8 | 91.9 | 4.44 | 13.1 | 11.7 | 49.8 | 44.4
CCNC(=O)O[C@H]1CN[C@H](C#Cc2cc3ncnc(Nc4ccc(OCc5cccc(F)c5)c(Cl)c4)c3s2)C1 | 3.06 | 3.01 | 1.6 | 2.47 | 1.74 | 3.06 | 3.99 | -3.3 | 10.4 | 1.24 | 9.61 | 0.34 | 8.23 | 1.85 | 12 | 3.53 | 9.99 | 0.18 | 2.21 | 4.18
NS(=O)(=O)c1ccc(Nc2ncc(-c3ccccc3)o2)cc1 | 8.51 | 5.29 | 15.4 | 3.31 | 16.7 | 4.63 | 5.69 | -1.15 | 13.2 | 8.3 | 67.2 | 5.18 | 24.7 | 6.57 | 54.5 | 5.53 | 11.7 | 1.1 | 8.73 | 12.4
c1cc(-c2cnn3nc(N4CCOCC4)ccc23)nc(NC2CC2)n1 | 0.98 | 1.83 | 1.21 | 1.5 | 2.55 | 3.34 | 6.11 | -8.45 | 60.1 | 1.84 | 22 | 7.41 | 46.8 | 7.39 | 75.5 | 5.74 | 12.1 | -0.22 | 5.78 | 6.38
CCCN1CCC(c2ccc(Nc3nc(Nc4cc(F)ccc4C(N)=O)c4cc[nH]c4n3)c(OC)c2)CC1 | 3.87 | 4.25 | 9.14 | 2.83 | 7.22 | 3.85 | 6.29 | -2.8 | 83 | 2.78 | 10.4 | 1.95 | 3.04 | 0.37 | -4.81 | 7.74 | 29.2 | 10.2 | 51.6 | 28.1
Fc1ccc(-c2nn3ncccc3c2-c2ccnc(Nc3ccc4c(c3)OCCO4)n2)cc1 | 16.7 | 4.94 | 12.8 | 3.72 | 8.83 | 10.8 | 38 | -8.76 | 19.2 | 2.98 | 33.7 | 4.26 | 12.2 | 1.04 | 22.9 | 10.8 | 41.8 | 1.14 | 12.1 | 20.1
Fc1ccc(-c2nn3ccccc3c2-c2ccncc2)cc1 | 0.45 | 0.38 | 0.3 | -0.15 | -0.76 | 2.39 | 7.59 | 0.8 | 2.44 | 1.94 | 8.81 | -1.03 | 4.77 | 0.61 | 2.01 | 2.07 | 1.79 | 2.33 | 7.42 | 5.52
CN(C)CCOc1ccc(-c2nc(-c3ccncc3)c(-c3ccc4c(c3)CC/C4=N\O)[nH]2)cc1 | 0.58 | 1.83 | 3.37 | 1.52 | 2.87 | 2.32 | 3.33 | -2.09 | 7.21 | 1.33 | 12 | 1.63 | 6.16 | 1.74 | -1.31 | 22.1 | 69.2 | 0.69 | 3.44 | 9.59
FC(F)(F)c1cccc(-c2nn3ncccc3c2-c2ccnc(Nc3ccc4c(c3)OCCO4)n2)c1 | 3.48 | 1.94 | 3.39 | 0.62 | 3.72 | 3.11 | 9 | -2.27 | 14.6 | 2.64 | 24.7 | 4.28 | 12.4 | 1.81 | 19.9 | 3.84 | 19.8 | 1.35 | 12.2 | 7.12
CC(=O)Nc1cccc(C#Cc2cncnc2Nc2ccc(OCc3cccc(F)c3)c(Cl)c2)c1 | -0.49 | 0.63 | 0.88 | -1.1 | 1.69 | 5.05 | 8.59 | 1.05 | 7.9 | 2.48 | 8.44 | 1.68 | 5.28 | 2.09 | 15.3 | 2.85 | 4.01 | 0.88 | 1.54 | 2.7
[O-][S+]1CCN(Cc2ccc(-c3ccc4ncnc(Nc5ccc(OCc6cccc(F)c6)c(Cl)c5)c4c3)o2)CC1 | 3.26 | 3.51 | 2.84 | 2.99 | 3.32 | -0.35 | 5.13 | -1.86 | 13.9 | 4.7 | 4.74 | 4.97 | 9.46 | 0.94 | 6.06 | 9.61 | 15.9 | 1.81 | 5.19 | 7.46
